D1 antagonist: Antagonist of Human D 1 Dopamine Receptor: qHTS; D(1A) dopamine receptor (Homo sapiens), P21728; HEK293 TREx D1 cells, calcium flux, dopamine EC80; hits give low values; activity change, negative = inhibition, % at 10 µM; hit rate 3.2% among 360,000; AID 504652, 2011; in the data active = activity change below about -30%; also: % is scaled to controls: 0 for no effect and ±100 for the full control effect
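Inducible Hek293 Trex D1 cells (tetracycline, overnight, 30 C). Calcium dye 30–90 min RT. Antagonist mode: EC80 dopamine added after 180 s compound read.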
TRHR enhancer: qHTS for Small Molecule Agonists and Allosteric Enhancers of Human TRH Receptor: Primary Screen for Enhancers; Thyrotropin-releasing hormone receptor (Homo sapiens), P34981; TRHR cells, fluo-8 calcium fluorescence, EC20 TRH enhancement; enhancement, % at 2 µM; hit rate 0.66% among 360,000; AID 493056, 2011; in the data active = enhancement above about 30%; also: 0% is about no effect
Target sequence (P34981 whole entry, looked up): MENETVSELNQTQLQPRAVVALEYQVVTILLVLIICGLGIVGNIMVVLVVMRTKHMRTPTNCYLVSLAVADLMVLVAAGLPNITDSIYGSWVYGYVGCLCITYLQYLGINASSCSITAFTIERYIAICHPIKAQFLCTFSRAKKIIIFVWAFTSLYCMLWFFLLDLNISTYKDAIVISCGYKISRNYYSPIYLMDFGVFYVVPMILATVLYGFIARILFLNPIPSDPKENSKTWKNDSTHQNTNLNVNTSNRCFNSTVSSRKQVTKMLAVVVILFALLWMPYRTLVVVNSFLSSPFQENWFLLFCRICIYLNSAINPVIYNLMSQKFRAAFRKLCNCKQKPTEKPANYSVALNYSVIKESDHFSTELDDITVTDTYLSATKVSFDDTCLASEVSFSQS
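Enhancer read-out: after compound pinning and an initial kinetic agonist-mode read, an EC20 of TRH (10 nM final) was injected and fluo-8 calcium signal (Ex 480/Em 530) followed at 1 s/cycle for 100 cycles in TRHR-expressing cells.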
D1 potentiator: Potentiators of Human D1 Dopamine Receptor: qHTS; HEK293 TREx D1 cells, calcium flux, dopamine EC20 potentiation; potentiation, % at 10 µM; hit rate 0.036% among 360,000; AID 504651, 2011; in the data active = potentiation above about 30%; also: 0% is about no effect
TRHR agonist: qHTS for Small Molecule Agonists and Allosteric Enhancers of Human TRH Receptor: Primary Screen for Agonists; Thyrotropin-releasing hormone receptor (Homo sapiens), P34981; TRHR cells, calcium flux fluo-8, FDSS agonist mode; activation, % at 2 µM; hit rate 0.18% among 360,000; also: 0% is about no effect
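Read-out: compound-evoked intracellular calcium rise in TRHR cells, fluo-8 dye, kinetic FDSS fluorescence at 1 s/cycle following a 10-cycle baseline. Cells cultured overnight before dye loading (30 min–1.5 h, RT).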
D1 ag: Allosteric Agonists of the Human D1 Dopamine Receptor: qHTS; HEK293 T-REx D1 cells, calcium flux, agonist mode; activation, % at 2 µM; hit rate 1% among 360,000; also: 0% is about no effect
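Tetracycline-induced HEK293 TREx D1 cells, force-coupled to calcium signalling, were dye-loaded with a no-wash calcium kit. Compound was pin-added after a 10 s baseline. Fluorescence was read kinetically at 1 cycle/s for 180 s, with calcium rises flagged as agonism.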
Numbers without * were called inactive. Rows were chosen to be rich in hits. Some 4.6% of all compounds tested hit in one or more screens of this group. Rule as the data show it, unless noted: active = activation above about 30%; inactive = the rest.

`O=C(c1cccs1)N1CCc2ccccc21` gave D1 antagonist -6, TRHR enhancer -1, D1 potentiator 0, TRHR agonist -2 and D1 ag 5.
Screening C[C@H](NC(=O)C1(c2ccccc2)CCN(C(=O)OC(C)(C)C)CC1)C(=O)N[C@@H](C(=O)O)c1ccccc1 returned D1 antagonist 6, TRHR enhancer -3, D1 potentiator -1, TRHR agonist 0 and D1 ag 0.
For CS(=O)(=O)N(CC(=O)Nc1ccccc1C(=O)N1CCCC1)c1cccc([N+](=O)[O-])c1 the results were D1 antagonist 8, TRHR enhancer 10, D1 potentiator 11, TRHR agonist -1 and D1 ag 0.
For COC(=O)c1cc(S(=O)(=O)N2CCN(Cc3ccccc3)CC2)c[nH]1 the results were D1 antagonist -12, TRHR enhancer 16, D1 potentiator -8, TRHR agonist 1 and D1 ag 14.
`O=C(COC(=O)c1ccc(Cl)cc1)NC1CCCCCC1` gave D1 antagonist -18, TRHR enhancer 10, TRHR agonist -1 and D1 ag 5.
For COc1cc(CN2CCN(C(c3ccccc3)c3ccccc3)CC2)cc(OC)c1OC the results were D1 antagonist -52*, TRHR enhancer -1, D1 potentiator -17, TRHR agonist 0 and D1 ag 6.
`CC(C)(C)C(=O)NNC(=O)C1CC1(c1ccccc1)c1ccccc1` (stereo unspecified) gave D1 antagonist -2, TRHR enhancer -5, D1 potentiator -2, TRHR agonist 0 and D1 ag 1.
Screening COc1ccc(S(=O)(=O)N(C)CC(=O)N2CCOCC2)cc1 returned D1 antagonist -12, TRHR enhancer 6, D1 potentiator -3, TRHR agonist 1 and D1 ag 0.
`O=C(Nc1ccccc1Cc1ccccc1)c1ccccc1NS(=O)(=O)c1ccc(Cl)s1` gave D1 antagonist -60*, TRHR enhancer -3, D1 potentiator -7, TRHR agonist 2 and D1 ag 28.
O=C(c1ccco1)n1nc(-c2ccccc2)nc1SCc1ccccc1 was read as D1 antagonist -3, TRHR enhancer -10, D1 potentiator 5, TRHR agonist 1 and D1 ag 1.
Screening Cc1cc(C)c2c(CC(=O)N(Cc3ccc(Cl)cc3)Cc3ccco3)coc2c1 returned D1 antagonist 16, TRHR enhancer 12, D1 potentiator 2, TRHR agonist 6 and D1 ag 38*.
`O=C(O)CNC(=O)/C(=C\c1ccco1)NC(=O)c1ccco1` gave D1 antagonist 2, TRHR enhancer 2, D1 potentiator -8, TRHR agonist 1 and D1 ag 3.
Screening Cc1c(C(C)C)c(=O)n(-c2ccc(S(=O)(=O)NCc3ccccc3)cc2)n1C returned D1 antagonist -15, TRHR enhancer -11, D1 potentiator -4, TRHR agonist 0 and D1 ag 7.
Screening Cc1ccc(CCNc2ncnc3onc(C)c23)cc1 returned D1 antagonist -36*, TRHR enhancer -9, D1 potentiator -8, TRHR agonist -1 and D1 ag 22.
Screening O=C(Nc1ccccc1)c1cc(S(=O)(=O)Nc2cccnc2)ccc1Cl returned D1 antagonist 1, TRHR enhancer 5, D1 potentiator 8, TRHR agonist 0 and D1 ag 6.
`O=C(CSc1nncn1-c1ccccc1)Nc1cc(F)ccc1F` gave D1 antagonist -1, TRHR enhancer 1, D1 potentiator -3, TRHR agonist -1 and D1 ag 0.
For CC(C)Cn1c(N)c(C(=O)COC(=O)C2CCCCC2)c(=O)n(C)c1=O the results were D1 antagonist -38*, TRHR enhancer 2, D1 potentiator 2, TRHR agonist 1 and D1 ag 14.
Screening CCc1ccc(NC(=O)NNC(=O)CCc2ccccc2)cc1 returned D1 antagonist -61*, TRHR enhancer 1, D1 potentiator -5, TRHR agonist 0 and D1 ag 1.
For Cn1c(SCC(=O)NCc2ccco2)nnc1-c1ccccc1 the results were D1 antagonist -53*, TRHR enhancer 0, D1 potentiator -8, TRHR agonist 0 and D1 ag 1.
`Cc1cccc(/C=N/NC(=O)c2ccc(NC(=O)c3ccc(F)cc3)cc2)n1` gave D1 antagonist -51*, TRHR enhancer -2, D1 potentiator -8, TRHR agonist 0 and D1 ag -3.
Screening CCOC(=O)c1c(C)[nH]c(C)c1S(=O)(=O)NCCN1CCN(c2cc(Cl)ccc2C)CC1 returned D1 antagonist -42*, TRHR enhancer -2, D1 potentiator -18, TRHR agonist 0 and D1 ag 1.
Cn1c(=O)oc2cc(S(=O)(=O)N3CCC(C(=O)NCC4COc5ccccc5O4)CC3)ccc21 (stereo unspecified) was read as D1 antagonist -35*, TRHR enhancer -5, D1 potentiator -7, TRHR agonist 0 and D1 ag 1.
`O=C1C2C(c3cccc(/C=C/c4ccccc4)c3)CC=CC2C(c2ccc3ccccc3c2)N1Cc1ccccc1` (stereo unspecified) gave D1 antagonist -42*, TRHR enhancer -2, D1 potentiator -2, TRHR agonist 0 and D1 ag 5.
Cc1ccc(NC(=O)c2nnn(Cc3cccc(C(F)(F)F)c3)c2N)c(C)c1 was read as D1 antagonist -45*, TRHR enhancer 8, D1 potentiator 1, TRHR agonist 3 and D1 ag 11.
`Cc1ccc2c(CC(=O)OC(C)C(=O)NCc3ccc4c(c3)OCO4)coc2c1` (stereo unspecified) gave D1 antagonist -32*, TRHR enhancer 3, D1 potentiator -3, TRHR agonist 0 and D1 ag 9.
`CC(C)Cc1ccc(C(C)C(=O)OCC(=O)c2c[nH]c3ccccc23)cc1` (stereo unspecified) gave D1 antagonist -27, TRHR enhancer -3, D1 potentiator -4, TRHR agonist 8 and D1 ag 37*.
Cc1ccccc1CN1CCN(C(=O)c2ccco2)CC1 was read as D1 antagonist 8, TRHR enhancer 1, D1 potentiator -5, TRHR agonist 0 and D1 ag 1.

Compound activity as filed in PubChem BioAssay.
